An excerpt weighted towards active compounds, which were near 6.1% of everything screened.
FLuc inh: blocks Photinus pyralis firefly luciferase activity | P08659 | purified firefly luciferase, luminescence, 8 min | Potency, µM (series often up to 57.1 µM), for inactives: top-dose activity change, negative = inhibition, usual class: inhibitors | 2.2% of 72,000 active; further: nearly all actives have a fitted effect of over 40% in size
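Substrate buffer containing 10 uM ATP (pH 7.2 imidazole, Mg2+, KCl, detergent, BSA) is dispensed, compound pinned in, then luciferase/luciferin detector mix added. After 8 min at ambient temperature, light output is measured.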
ALOX15 inhib: blocks human 15-lipoxygenase activity | 1.4% of 74,000 active | Potency, µM (series often up to 57.1 µM), without a hit: at the top dose activity change, negative = inhibition, hits mostly inhibitors | P16050 | purified 15hLO-1, xylenol orange hydroperoxide absorbance; further: nearly all actives have a fitted effect of over 55% in size
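Purified human 15hLO-1 (40 nM) in 25 mM Hepes pH 7.5, 0.01% Triton X-100, preincubated 15 min RT with compound, then 50 uM arachidonic acid for 6 min. Hydroperoxide read by ferrous/xylenol orange, 30 min; 573/405 nm absorbance ratio gave progress.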
Bst PK mod: alters activity of Bacillus stearothermophilus pyruvate kinase; 1.2% of 51,000 active; Potency, µM; AID 361; purified pyruvate kinase, luminescence ATP production; ribose 5-phosphate activator present at AC10; in the data active means potency below about 11 µM; inconclusive means mostly about 12 µM to 25 µM;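 the screen sought inhibitors and activators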;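 further: scaled between full activation by ribose 5 phosphate and full inhibition by luteolin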
Tau fil binding: tau filament binding; P10636; recombinant tau filaments, thioflavin S fluorescence, 15 h; filaments grown with octadecylsulfate alongside compound; Potency, µM (titrated, usually from 57.1 µM), without a hit: at the highest dose activity change, negative = inhibition; 2% of 71,000 active; AID 596;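 further: actives lower thioflavin S fluorescence by blocking filaments or displacing dye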
Target sequence (P10636 whole entry, looked up): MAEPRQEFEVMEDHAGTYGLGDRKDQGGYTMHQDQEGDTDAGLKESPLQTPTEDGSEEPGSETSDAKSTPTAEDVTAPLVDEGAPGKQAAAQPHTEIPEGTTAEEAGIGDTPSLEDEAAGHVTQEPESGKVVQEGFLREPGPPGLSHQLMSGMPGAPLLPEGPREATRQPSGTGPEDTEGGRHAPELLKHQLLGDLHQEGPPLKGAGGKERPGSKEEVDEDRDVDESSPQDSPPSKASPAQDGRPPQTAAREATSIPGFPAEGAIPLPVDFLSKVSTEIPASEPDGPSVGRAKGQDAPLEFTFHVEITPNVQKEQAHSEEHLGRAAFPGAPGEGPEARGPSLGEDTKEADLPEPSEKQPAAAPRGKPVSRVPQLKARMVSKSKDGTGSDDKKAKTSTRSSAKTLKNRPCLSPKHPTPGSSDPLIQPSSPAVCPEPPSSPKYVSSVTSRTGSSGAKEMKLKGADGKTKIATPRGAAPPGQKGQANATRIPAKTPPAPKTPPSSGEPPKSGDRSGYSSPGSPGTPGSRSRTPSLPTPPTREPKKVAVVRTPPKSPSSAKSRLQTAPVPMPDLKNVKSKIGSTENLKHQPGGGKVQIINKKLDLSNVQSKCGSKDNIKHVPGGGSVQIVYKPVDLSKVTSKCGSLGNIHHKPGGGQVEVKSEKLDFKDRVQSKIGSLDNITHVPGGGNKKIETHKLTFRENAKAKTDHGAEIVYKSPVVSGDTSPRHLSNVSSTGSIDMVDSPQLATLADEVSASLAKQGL
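His-tagged recombinant human tau (exons 2, 3 and 10 included), 1 uM, was induced to fibrillize by 30 uM sodium octadecylsulfate with compound present. After 15 h at 37 C, thioflavine S fluorescence (ex 450, em 510 nm) was read.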
ERK AVP block: inhibitors of vasopressin-stimulated ERK signaling pathway | Potency, µM (highest dose often 57.5 µM), without a hit: top-dose activity, negative = inhibition, most hits filed as inhibitors | 0.99% of 72,000 active | HEK293-V1b, vasopressin-stimulated pERK AlphaScreen; further: nearly all actives have a fitted effect of over 55% in size
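HEK293 cells stably expressing V1b receptor, preincubated 30 min at 37 °C with compound, then stimulated 5 min with 25 nM vasopressin. Phospho-ERK by AlphaScreen SureFire after 5 h RT; normalized to DMSO and vasopressin; AC50 by Hill fit.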
Hsp90 Hop PPI: changes Hsp90-Hop TPR2A binding signal, up or down; AlphaScreen TPR2A-His6 binding biotin-Hsp90 C-terminal peptide; 0.44% of 71,000 active; AID 595; Potency, µM (highest dose often 57 µM), for inactives: at the highest dose activity change, negative = inhibition; active means well fitted curve in either direction with a large enough effect; inconclusive means small, poorly fitted or top-dose-only effect, or another doubt
Numbers without * were called inactive; [ ] = remark or other dose. Unless noted, the call rests on the fitted dose curve; in most records, active means well fitted curve in the direction sought with a large enough effect; inconclusive means small, poorly fitted or top-dose-only effect, or another doubt; inactive means no such curve, though single readings can be large; an effect the other way counts as inactive or inconclusive. Unless noted, on the % scale 0 is the no-effect control and ±100 the full control effect; potency means the concentration at half of the fitted maximal effect.

Screening COc1ccc(OC)c(NC(=O)C2CCN(S(=O)(=O)c3c(C)noc3C)CC2)c1 returned FLuc inh 3%, ALOX15 inhib -2%, Bst PK mod >57, Tau fil binding 4%, ERK AVP block 21% and Hsp90 Hop PPI -1%.
Oc1ccc(-c2csc(NCc3ccco3)n2)cc1 was read as FLuc inh 25µM*, ALOX15 inhib -21%, Bst PK mod inactive, Tau fil binding -11%, ERK AVP block -10% and Hsp90 Hop PPI -8%.
Screening O=C(Cn1cnc2ccccc2c1=O)NCC(=O)N1CCN(c2ccccn2)CC1 returned FLuc inh 1%, ALOX15 inhib 7%, Bst PK mod >57, Tau fil binding -10%, ERK AVP block 23% and Hsp90 Hop PPI -4%.
Screening COC(=O)c1ccc(C(NC(=O)OCc2ccccc2)/C(=C/[C@@H](C)C(=O)NCc2ccc(OC)c(OC)c2)c2cccnc2)cc1 (stereo not given in full) returned ALOX15 inhib -3%, Tau fil binding -9%, ERK AVP block 2% and Hsp90 Hop PPI 2%.
Screening CC(C)(C)c1cc(/C=C(\C#N)C(N)=S)cc(C(C)(C)C)c1O returned FLuc inh -3%, ALOX15 inhib inconclusive, Tau fil binding -19%, ERK AVP block -9% and Hsp90 Hop PPI inconclusive.
`CC(=O)OCC1OC(C#CC(C)(C)C)C=CC1OC(C)=O` (stereo not given) gave ALOX15 inhib -6%[11.4 µM] and ERK AVP block 24%[11.5 µM].
For CCOC(=O)c1[nH]cc(-c2ccccc2)c1N1CCOCC1 the results were FLuc inh 3%, ALOX15 inhib 25µM*, Bst PK mod >57, Tau fil binding -5%, ERK AVP block 5% and Hsp90 Hop PPI -4%.
`OCC(O)C(O)C(O)C(O)C(O)CO` (stereo not given) gave ALOX15 inhib 5% and ERK AVP block 8%.
Clc1ccc(-c2nnc(-c3ccccc3)o2)c(Cl)c1 was read as FLuc inh 2µM*, ALOX15 inhib -12%, Bst PK mod 2.5*, Tau fil binding 3%, ERK AVP block 33% and Hsp90 Hop PPI inconclusive.
`C1=C(c2ccccc2)CCN(c2ncnc3nc[nH]c23)C1` gave FLuc inh 0%, ALOX15 inhib 25µM*, Tau fil binding -5% and Hsp90 Hop PPI -2%.
For COC(=O)c1cc(CSc2nc3ccc(C)cc3[nH]2)oc1C the results were ALOX15 inhib -5%, Bst PK mod >57, Tau fil binding -2%, ERK AVP block -27% and Hsp90 Hop PPI -1%.
`CC(C)C(=O)Nc1cccc(NC(=O)c2cc3ccccc3o2)c1` gave FLuc inh 13µM*, ALOX15 inhib -5%, Bst PK mod inactive, Tau fil binding 10%, ERK AVP block -16% and Hsp90 Hop PPI -3%.
For COc1ccc([C@@H]2[C@H]3CN(C(C)=O)CC=C3C(C#N)=C(N)C2(C#N)C#N)c2ccccc12 the results were FLuc inh -7%, ALOX15 inhib 13µM*, Bst PK mod >57, Tau fil binding 15%, ERK AVP block -33% and Hsp90 Hop PPI -13%.
For Oc1ccc2[nH]ccc2c1 the results were FLuc inh -4%, ALOX15 inhib inconclusive, Bst PK mod >57, Tau fil binding 20µM*, ERK AVP block -29% and Hsp90 Hop PPI -5%.
Screening COc1ccc(OC)c(NC(=O)C2CCCN(S(=O)(=O)c3c(C)noc3C)C2)c1 (stereo not given) returned FLuc inh 1%, ALOX15 inhib -5%, Bst PK mod >57, Tau fil binding 25µM*, ERK AVP block 15% and Hsp90 Hop PPI -2%.
For COc1ccc(/C=C/C(=O)c2ccc(O)cc2O)cc1 the results were ALOX15 inhib 20µM* and ERK AVP block inconclusive.
`COc1cc(C2NC(=O)NC(c3ccccc3)=C2C(C)=O)ccc1OCC(=O)O` (stereo not given) gave FLuc inh -8%, ALOX15 inhib 7.9µM*, Bst PK mod inactive, Tau fil binding 47%, ERK AVP block -4% and Hsp90 Hop PPI 18%.
Screening O=C(COc1ccc(Cl)cc1Cl)NC(=O)N1CCCCC1 returned FLuc inh -24%, ALOX15 inhib -10%, Tau fil binding 9%, ERK AVP block 16% and Hsp90 Hop PPI 1%.
O=C(/C=C/c1ccccc1)c1ccc(O)cc1O was read as ALOX15 inhib 20µM* and ERK AVP block inconclusive.
Screening O=C(COc1ccc(C(=S)N2CCOCC2)cc1)N1CCCC1 returned FLuc inh 3%, ALOX15 inhib 0%, Bst PK mod >57, Tau fil binding 3%, ERK AVP block -13% and Hsp90 Hop PPI -1%.
For C=CC1=C(C)C2=Cc3c(C=C)c(C)c4[n]3[Sn+2][n]3c(c(C)c(CCC(=O)O)c3=CC3=NC(=C4)C(C)=C3CCC(=O)O)=CC1=N2 the results were FLuc inh 2%, ALOX15 inhib inconclusive, Tau fil binding inconclusive, ERK AVP block -22% and Hsp90 Hop PPI 32µM*.
Screening COc1ccccc1C(=O)Nc1ccc2c(c1)nc1n2CCSC1 returned FLuc inh 5µM*, ALOX15 inhib 12%, Bst PK mod 5.6*, Tau fil binding -19%, ERK AVP block -6% and Hsp90 Hop PPI -3%.
Screening CCCCCCCC#Cc1ccccc1/C=N/S(=O)C(C)(C)C (stereo not given) returned ALOX15 inhib 0%[11.4 µM] and ERK AVP block -2%[11.5 µM].
`Cc1ccc(-c2nc3c(=O)n(C)c4ccccc4c3o2)cc1` gave FLuc inh -7%, ALOX15 inhib -3%, Bst PK mod 0.17*, Tau fil binding 60%, ERK AVP block -10% and Hsp90 Hop PPI 4%.
`CN1CCN(c2ncnc3ccc(-c4cccc(NS(C)(=O)=O)c4)cc23)CC1` gave FLuc inh -2%[2.29 µM], ALOX15 inhib -2%, Tau fil binding 3%, ERK AVP block 3.2µM* and Hsp90 Hop PPI 8%.
For Cc1nc(NCc2ccco2)c2oc3ccccc3c2n1 the results were FLuc inh 0%, ALOX15 inhib -1%, Tau fil binding 2%, ERK AVP block 25µM* and Hsp90 Hop PPI -3%.
For CC(C)NC(=O)N1CCCC2(CCN(C(=O)c3ccncc3)CC2)C1 the results were FLuc inh 1%[11.4 µM], ALOX15 inhib 8%, Tau fil binding 3%, ERK AVP block 8% and Hsp90 Hop PPI 4%.
Screening Clc1ccc2c(c1)N=C(N1CCNCC1)c1ccccc1N2 returned FLuc inh 1%, ALOX15 inhib 2%[25.6 µM], Tau fil binding 40µM*, ERK AVP block 23% and Hsp90 Hop PPI -1%.

Source: PubChem BioAssay (National Center for Advancing Translational Sciences (NCATS))
